Records with an inconclusive call do not appear. Some structures have more than one record in an assay (separate samples or runs), and their calls can disagree. Active and inactive are the calls of the source. The calls were made as follows, unless noted: active = hit-call score of the fitted dose curve at least 0.9, where 1 is the maximum; inactive = score below 0.9.

In PubChem BioAssay (EPA / NIEHS) one finds outcome and AC50 data, which are given here for 20 compounds.

Test [1] addresses human Vitamin D Receptor (VDR), VDR (gene 7421) (UniProt P11473). As to the kind of experiment: ATG_VDR_TRANS: Attagene TRANS-FACTORIAL HepG2 Assay for human Vitamin D Receptor (VDR) (AID 2283022; active = hit-call score of the fitted dose curve at least 0.9, where 1 is the maximum). The procedure, abridged:
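Transactivation by an exogenous VDR-Gal4 chimera in transiently transfected HepG2 cells was measured as reporter transcript level 24 hours after chemical treatment. RT-PCR products were analysed by capillary electrophoresis and fitted in the positive direction relative to DMSO.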

A short description of test [2]: BSK_3C_SRB: Viability Assessment in the BioMAP Diversity Plus: 3C Assay (AID 2283023).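 Also: fitted both ways against DMSO so a hit may be signal rise or drop.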 Particulars: primary human endothelial cells (HUVEC). An outline of the steps: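 Cytotoxicity readout in parallel HUVEC 3C cultures: after 24 h compound exposure, cells fixed with 10% TCA, stained with 0.1% SRB and read at 560 nm. Gain or loss relative to DMSO fitted.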
Read-out in test [3]: Matrix Metallopeptidase 1 (MMP1), MMP1 (gene 4312)
The test is described as follows: BSK_BE3C_MMP1: BioMAP Diversity Plus: BE3C Assay for Matrix Metallopeptidase 1 (MMP1) Biomarker Activity (AID 2283024). The conditions noted are these: primary human bronchial epithelial cells; actives raise or lower the signal. An outline of the steps: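 ELISA read-out of MMP1 in human lung bronchial epithelial primary cultures, 24 h post-dose; bidirectional curve fit vs DMSO baseline, gain or loss of signal scored.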

Read-out in test [4]: Pselectin, SELP (gene 6403)
As to the kind of experiment: BSK_4H_Pselectin: BioMAP Diversity Plus: 4H Assay for Pselectin Biomarker Activity (AID 2283026). The conditions noted are these: primary human endothelial cells (HUVEC); actives raise or lower the signal. The procedure, abridged:
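HUVEC, 24 h chemical exposure; P-selectin read by ELISA. Bidirectional curve fit vs DMSO baseline; gain or loss of signal scored.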

A short description of test [5]: BSK_4H_SRB: Viability Assessment in the BioMAP Diversity Plus: 4H Assay (AID 2283027).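 Also: cells exposed to compound for 24 h before staining.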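 As to AC50: curves fitted both ways versus DMSO so AC50 may be loss or gain.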 Particulars: primary human endothelial cells (HUVEC). The procedure, abridged:
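HUVEC, 24 h post-dose; 10% TCA fix, 0.1% SRB stain, A560 nm. Total protein = overt cytotoxicity, parallel to biomarker read. Bidirectional fit vs DMSO baseline.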

Test [6] is described as follows: BSK_BE3C_SRB: Viability Assessment in the BioMAP Diversity Plus: BE3C Assay (AID 2283028).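 Also: measured 24 h after chemical dosing.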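 As to AC50: fitted both ways so AC50 may mark signal gain or loss versus DMSO.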 Particulars: primary human bronchial epithelial cells. The procedure, abridged: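 Cytotoxicity read-out: SRB (0.1%) staining of TCA-fixed (10%) human lung bronchial epithelial cells, absorbance 560 nm, 24 h post-dosing. Curves fitted both directions relative to DMSO.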
Read-out in test [7]: Thrombomodulin, THBD (gene 7056)
The test is described as follows: BSK_3C_Thrombomodulin: BioMAP Diversity Plus: 3C Assay for Thrombomodulin Biomarker Activity (AID 2283029). The conditions noted are these: primary human endothelial cells (HUVEC); actives raise or lower the signal. An outline of the steps:
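HUVEC, 3C conditions; compound 24 h; thrombomodulin by ELISA; bidirectional curve fit vs DMSO baseline; parallel SRB total-protein staining for cytotoxicity.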

Read-out in test [8]: Vascular endothelial growth factor receptor 2 (Homo sapiens) (UniProt P35968)
As to the kind of experiment: BSK_4H_VEGFRII: BioMAP Diversity Plus: 4H Assay for Vascular endothelial growth factor receptor 2 (VEGFR2) Biomarker Activity (AID 2283031).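 As to AC50: cell-surface VEGFR2 protein level quantified by ELISA.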 Particulars: primary human endothelial cells (HUVEC); actives raise or lower the signal. The procedure, abridged:
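Measured by ELISA after 24 h of compound treatment: VEGFR2 on primary human umbilical vein endothelial cells, fitted in both directions relative to DMSO. Parallel cultures received SRB staining (560 nm) for overt cytotoxicity.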

Test [9] is described as follows: BSK_3C_Vis: BioMAP Diversity Plus: 3C Assay for Morphology Visualization (AID 2283025).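 Also: fitted both ways so gain or loss versus DMSO counts.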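 As to AC50: light microscopy image of cell morphology used as background control.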 Particulars: primary human endothelial cells (HUVEC). The procedure, abridged:
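HUVEC, 3C system; light microscopy of morphology at 24 h post-dose. Bidirectional fit vs DMSO baseline. Secondary readout, background-control function.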

Read-out in test [10]: Urokinase-type plasminogen activator receptor (uPAR), PLAUR (gene 5329)
The test is described as follows: BSK_4H_uPAR: BioMAP Diversity Plus: 4H Assay for Urokinase-type plasminogen activator receptor (uPAR) Biomarker Activity (AID 2283030). The conditions noted are these: primary human endothelial cells (HUVEC); actives raise or lower the signal. The procedure, abridged:
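uPAR level read by ELISA on HUVEC cultures (BioMAP 4H) 24 h post-dosing, analyzed for gain or loss relative to DMSO. Parallel SRB staining assessed overt cytotoxicity.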

Sequence of human Vitamin D Receptor (VDR), VDR (gene 7421) (P11473 whole entry, looked up, the tested form may be a part): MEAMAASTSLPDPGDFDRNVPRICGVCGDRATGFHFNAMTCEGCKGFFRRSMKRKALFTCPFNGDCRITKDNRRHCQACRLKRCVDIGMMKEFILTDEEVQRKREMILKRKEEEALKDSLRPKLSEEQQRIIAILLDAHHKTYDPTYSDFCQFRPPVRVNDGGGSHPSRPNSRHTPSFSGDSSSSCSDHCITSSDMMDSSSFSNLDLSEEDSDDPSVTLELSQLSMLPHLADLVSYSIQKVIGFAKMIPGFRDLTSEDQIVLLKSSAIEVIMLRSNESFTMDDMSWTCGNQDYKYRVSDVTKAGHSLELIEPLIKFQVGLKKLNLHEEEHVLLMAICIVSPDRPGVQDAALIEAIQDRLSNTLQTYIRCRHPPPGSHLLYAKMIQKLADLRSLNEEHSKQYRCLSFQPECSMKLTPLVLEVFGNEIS

Turning to `C[C@]12C=CC(=O)C=C1CC[C@H]1[C@@H]3C[C@@H](O)[C@](O)(C(=O)CO)[C@@]3(C)C[C@H](O)[C@@]12F`, the call in test [1], in test [2], in [3], in [4], in test [5] and in test [6] was inactive. Further, the result in test [7] and in [8] was inactive.

For the compound `OCC(CO)(CO)CO`, the outcome in test [1], in [2], in [3], in test [9], in test [4] and in test [5] was inactive. Moreover, the outcome in test [6], in test [7], in test [10] and in test [8] was inactive.

Consider `FC(F)C(F)(F)COCC1CO1` (stereo not drawn), for which the call in test [1], in test [2], in test [3], in test [4], in test [5] and in [6] was inactive. For the same compound, the result in test [7] and in test [8] was inactive.

For the compound `FC(F)(F)C(F)(F)C(F)(F)C(F)(F)C(F)(F)C(F)(F)I`, the compound was called inactive in test [1], in [2], in test [3], in [4], in test [5] and in test [6]. For the same compound, the result in test [7] and in test [8] was inactive.

For `Cc1cccc(O)c1C`, the outcome in [1], in test [2], in [3], in test [9], in [4] and in [5] was inactive. In addition, the result in test [6], in [7], in test [10] and in [8] was inactive.

As for `CC(C)CCCCCCOC(=O)C1CCCCC1C(=O)OCCCCCCC(C)C` (stereo not drawn), the outcome in test [1], in [2], in test [4], in test [5], in test [6] and in [7] was inactive. Moreover, the outcome in test [8] was inactive.

As to `COS(C)(=O)=O`, the outcome in test [1], in [2], in test [3], in test [4], in test [5] and in [6] was inactive. The outcome in test [7] and in test [8] was inactive.

For the compound `NC(=O)NN=Cc1ccc([N+](=O)[O-])o1`, the compound was called inactive in test [1], in test [2], in [9], in test [4], in test [5] and in test [6]. In addition, the result in [7] and in test [8] was inactive.

In the case of `C=CCc1cc(S(=O)(=O)c2ccc(O)c(CC=C)c2)ccc1O`, the result in [1] and in test [7] was inactive. Further, the concentration at half-maximal activity (AC50) in test [4] is 33.8 µM (active); in test [5], 20 µM (active); in [6], 15.8 µM (active); in [10] it was 13.9 µM (active); in test [8], 20 µM (active).

`CC(=O)c1ccccc1`: the outcome in test [2], in test [3], in [4], in [5], in [6] and in test [7] was inactive. Further, the result in test [10] and in [8] was inactive.

Consider `OC(O)(C(F)C(O)(O)C(F)(F)F)C(F)(F)F`, for which the call in test [1], in test [3], in test [4], in test [5], in test [6] and in [7] was inactive. For the same compound, the result in test [8] was inactive.

Regarding `O=C(NO)C1(NS(=O)(=O)c2ccc(Oc3ccc(F)cc3)cc2)CCOCC1`, the compound was classed as inactive in [1], in test [3], in test [9], in [4], in test [5] and in [6]. Besides, the outcome in test [7] and in test [8] was inactive.

On to `CCCc1ccccc1`, for which the compound was called inactive in test [1], in test [4], in [5], in test [6], in test [7] and in [10]. In addition, the result in [8] was inactive.

`Nc1ccn([C@@H]2O[C@H](CO)[C@@H](O)[C@@H]2O)c(=O)n1`: the result in test [1], in test [3], in test [4], in [5], in [6] and in test [7] was inactive. Also, in test [8], the result was inactive. Besides, in test [9], the half-maximal activity concentration (AC50) is 39 µM (active).

For `CCOc1ccc2[nH]cc(C(=O)NCc3ccccc3)c(=O)c2n1`, the compound was classed as inactive in test [1], in test [3], in [9], in test [4], in [5] and in [6]. For the same compound, the result in test [7] and in test [8] was inactive.

For `CCN(CC)C(=S)SSC(=S)N(CC)CC`, in test [1], the outcome was inactive. In addition, the half-maximal activity concentration (AC50) in test [3] is 25.5 µM (active); in test [9] it was 39.8 µM (active); in [4] it was 20 µM (active); in test [5], 31.7 µM (active); in test [6], 34.6 µM (active); in test [8], 26.8 µM (active).

As to `NCC(F)(F)C(F)(F)C(F)(F)C(F)(F)F`, the compound was called inactive in test [1], in [4], in test [5], in [6], in test [7] and in test [10]. Further, in test [8], the outcome was inactive. For the same compound, the AC50 in test [7] was 5.95 µM (active).

Turning to `CCCCCOC(C)=O`, the call in test [1], in test [3], in test [4], in test [5], in test [6] and in [7] was inactive. In addition, the outcome in test [10] and in [8] was inactive.

With `CCCCCCCCCC`, the result in test [1], in [9], in test [4], in [5], in test [6] and in test [7] was inactive. The outcome in test [10] and in test [8] was inactive.

As for `CC[C@H](C)C(=O)O[C@H]1C[C@H](O)C=C2C=C[C@H](C)[C@H](CC[C@@H](O)C[C@@H](O)CC(=O)O)[C@H]21`, the outcome in test [1], in test [3], in [4], in test [5], in test [6] and in test [7] was inactive. Also, the result in test [8] was inactive.
